Test results reported in the supplement of paper PMC6555819.

System: PPARg:RXRa 30nM:10nM, anti-RXR (NR concentration 30 nM, RXRa partner concentration 10 nM)
Assay: PBM binding z-score (relative to random genomic background probes); higher = stronger binding; sequences stand for … in GC…GCGATTGACAGCGTAGAATGAAGG
Procedure, shortened: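 Regression normalization was applied to scanned fluorescence from custom Agilent 4×180K protein-binding microarrays. Before scanning, arrays were incubated 1 h with ligand-free nuclear receptor dimers, and binding was detected with antibodies against each partner (one per run). Binding z-scores use the random background probes as reference.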

Sequence | PBM binding z-score
CGAACTAGGTCACCAGGACAGTAAAGAGGTTGGA | 4.73
ATATGTAGGATATCGGGTCATTCAGTTTGCGCAT | 1.16
ATACGTAGGTTACATCCGGGTCATTCAGGCTATG | 0.526
ATATGGAGGTTAGGGTCATTCAGAAAGTAGGGAA | 1.89
ATATGTAGGTTAGGGTCATTCACAAAGTAGGGAA | 3.97
TAGCCTAGGTCATTCAGGGGGCAGTATAGAAAGC | 1.89
CGAGCTAGGTCACCAGGACAGTGAAGAGGTTGGA | 0.712
CGAACTAGGCCAAAGGACAGTGAAAGGCGACGTA | 5.3
CGAACTAGGTCACCACGACAGTGAAGAGGTTGGA | 4.87
CGTCCAAGGTCAATGCAAGGTCAGTGAAAGCATT | 2.05
CGAACCAGGTCACCAGGACAGTGAAGAGGTTGGA | 2.44
CCTAGTTGGTCAAGGTAACACACGCTATAGGTAC | 0.57
ATATGTAGGTTACATCCGAGTCATTCAGGCTATG | 1.78
ATATGAAGGTTATCGGGTCATTCAGTTTGCGCAT | 1.52
ATATGTAGGTTACATCGGGGTCATTCAGGCTATG | 4.23
CTCGAAAGGTCGGTTGAGGTGAGTAAACGGATAA | 0.048
CGAACTAGGTAAAAGGACAGTGAAAGGCGACGTA | 5.66
CGTCAAAGTTCAACTAAGTTAACGTAAAGCACGC | 2.33
ATATGTGGGTTAGGGTCATTCAGAAAGTAGGGAA | 3.82
CCGACGGGGGCAAGGTTACCATAACGCACAGCCA | 1.37
CTCGAAAGGTCGTCCTCAGGTGAGTATACCAAAC | 0.492
ATTTGTAGGTTATCGGGTCATTCAGTTTGCGCAT | 2.93
